# Reference: the supplement of paper PMC8728848
# Only a selection was taken, and the strongest signals are over-represented in it overall.
# Tests used:
# Assay in all cases: glycan array binding signal (z-score within array); higher = stronger binding
# Details in all cases: glycan notation: IUPAC condensed, linker removed
# [1] = system: Gal(b1-3)GlcNAc(b1-3)Gal(b1-4)Glc
# In short: (§1)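 Arrays were curated from the Consortium for Functional Glycomics database, 3228 in total, and kept only where the protein sequence was available. Binding is expressed as a within-array Z-score. This score was averaged across arrays of the same protein sequence at different concentrations or buffers and across linkers, and negative values can be read as non-binding.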
# [2] = system: Gal(b1-3)[Fuc(a1-4)]GlcNAc(b1-2)Man(a1-3)[Gal(b1-3)[Fuc(a1-4)]GlcNAc(b1-2)Man(a1-6)]Man(b1-4)GlcNAc(b1-4)GlcNAc
# In short: as §1
# [3] = system: Gal(b1-3)[Fuc(a1-4)]GlcNAc(b1-2)Man(a1-3)[Gal(b1-3)[Fuc(a1-4)]GlcNAc(b1-2)Man(a1-6)]Man(b1-4)GlcNAc(b1-4)[Fuc(a1-6)]GlcNAc
# In short: as §1
# [4] = system: Gal(b1-4)GalNAc(b1-3)[Fuc(a1-2)]Gal(b1-4)GlcNAc
# In short: as §1
# [5] = system: Gal(b1-3)[Fuc(a1-4)]GlcNAc(b1-3)Gal(b1-4)GlcNAc
# In short: as §1
# [6] = system: Gal(b1-3)[Fuc(a1-4)]GlcNAc(b1-6)GalNAc
# In short: as §1
# [7] = system: Gal(b1-3)GlcNAc(b1-3)Gal(b1-4)GlcNAc(b1-2)[Gal(b1-3)GlcNAc(b1-3)Gal(b1-4)GlcNAc(b1-6)]Man(a1-6)[Gal(b1-3)GlcNAc(b1-3)Gal(b1-4)GlcNAc(b1-2)Man(a1-3)]Man(b1-4)GlcNAc(b1-4)[Fuc(a1-6)]GlcNAc
# In short: as §1
# [8] = system: Gal(b1-3)GlcNAc(b1-3)Gal(b1-4)GlcNAc(b1-3)Gal(b1-4)GlcNAc(b1-2)[Gal(b1-3)GlcNAc(b1-3)Gal(b1-4)GlcNAc(b1-3)Gal(b1-4)GlcNAc(b1-6)]Man(a1-6)[Gal(b1-3)GlcNAc(b1-3)Gal(b1-4)GlcNAc(b1-3)Gal(b1-4)GlcNAc(b1-2)Man(a1-3)]Man(b1-4)GlcNAc(b1-4)[Fuc(a1-6)]GlcNAc
# In short: as §1
# [9] = system: Gal(b1-3)GlcNAc(b1-6)Gal(b1-4)GlcNAc
# In short: as §1
# [10] = system: Gal(b1-3)GlcNAc6S
# In short: as §1
# [11] = system: Gal(b1-3)[Fuc(a1-4)]GlcNAc(b1-3)Gal(b1-4)[Fuc(a1-3)]GlcNAc
# In short: as §1
# [12] = system: Gal(b1-3)[Fuc(a1-4)]GlcNAc(b1-3)Gal(b1-3)[Fuc(a1-4)]GlcNAc
# In short: as §1
# [13] = system: Gal(b1-3)GlcNAc(b1-2)Man
# In short: as §1
# [14] = system: Gal(b1-3)[Fuc(a1-4)]GlcNAc
# In short: as §1
# [15] = system: Gal(b1-3)[Neu5Ac(a2-6)]GalNAc
# In short: as §1
# [16] = system: Gal(b1-4)Glc6S
# In short: as §1
# [17] = system: Gal(b1-3)GlcNAc(b1-2)Man(a1-3)[GlcNAc(b1-4)][Gal(b1-3)GlcNAc(b1-2)Man(a1-6)]Man(b1-4)GlcNAc(b1-4)GlcNAc
# In short: as §1
# [18] = system: Gal(b1-3)GlcNAc(b1-3)Gal(b1-4)GlcNAc(b1-6)[Gal(b1-3)GlcNAc(b1-3)]Gal(b1-4)Glc
# In short: as §1
# [19] = system: Gal(b1-3)GlcNAc(b1-6)GalNAc
# In short: as §1
# [20] = system: Gal(b1-4)Gal
# In short: as §1
substance,measurement,setting,value
"BambL (Burhholderia ambifaria), Q0B4G1",glycan array binding signal (z-score),[1],-0.312
same,glycan array binding signal (z-score),[2],-0.317
same,glycan array binding signal (z-score),[3],-0.066
same,glycan array binding signal (z-score),[4],-0.283
"Wza (Escherichia coli), P0A930",glycan array binding signal (z-score),[1],-0.658
same,glycan array binding signal (z-score),[5],1.14
same,glycan array binding signal (z-score),[6],2.92
AgI/IIC123-GFP (Streptococcus mutans),glycan array binding signal (z-score),[7],5.61
same,glycan array binding signal (z-score),[8],-0.036
same,glycan array binding signal (z-score),[9],0.823
same,glycan array binding signal (z-score),[10],-0.244
Actinohivin (Actinomycete K97),glycan array binding signal (z-score),[3],2.06
"SpGH101 (Streptococcus pneumoniae), Q8DR60",glycan array binding signal (z-score),[2],1.28
same,glycan array binding signal (z-score),[3],0.539
same,glycan array binding signal (z-score),[11],-0.146
"SiiE (Salmonella typhimurium), A0A0H3NVH0",glycan array binding signal (z-score),[12],-0.613
Epa22,glycan array binding signal (z-score),[13],-0.018
same,glycan array binding signal (z-score),[14],-0.223
same,glycan array binding signal (z-score),[15],3.02
same,glycan array binding signal (z-score),[16],-0.061
LcI (Legionella pneumophila),glycan array binding signal (z-score),[17],0.389
same,glycan array binding signal (z-score),[18],-0.388
same,glycan array binding signal (z-score),[9],-0.157
same,glycan array binding signal (z-score),[19],3.69
AgI/II Vhelical-GFP (Streptococcus mutans),glycan array binding signal (z-score),[6],1.08
same,glycan array binding signal (z-score),[20],2.56
same,glycan array binding signal (z-score),[16],-0.148
